Where “and” joins values, the source holds several entries; their conditions need not be identical. Equal entries are not always repeated. Calls of active or inactive are those of the source.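 How the source made its calls, unless noted: active means thallium flux through the channel raised or lowered by more than 3 SD from vehicle-only wells, actives on both sides; inactive means the rest.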
How the values were obtained:
[1] = Wnt pathway potentiators raising nuclear beta-catenin – imaging, WNT3A-conditioned medium, mouse C2C12, NPC library, primary screen (AID 1117326; in the data active means nuclear beta-catenin stimulation mostly above about 4.2%, no sharp cut-off; inactive means mostly below about 10%); conditions: stronger effect = higher value
[2] = stimulators of insulin release from INS-1E, primary screen, cell-based, 5 mM glucose, NPC library (AID 1117329;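 active means compound raises insulin release from rat beta cells at 5 mM glucose, no numeric limit stated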); conditions: rat INS-1E insulin secretion, at 10 µM, stronger effect = higher value
[3] = growth inhibition of GSK3B-pretreated HCT116 cells – cell-based, CellTiter-Glo, 0.2 to 20 µM (AID 1117336;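 active means compounds lowering colon cancer cell viability after pretreatment blocking the GSK3B kinase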); conditions: HCT116 viability after GSK3B inhibitor, at 20 µM, stronger effect = higher value
[4] = inhibition of endothelial tube formation, primary screen, imaging, VEGF stimulated, CD31 staining, tube area, NPC library (AID 1117340;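 active means compound that reduces growth-factor-driven endothelial tube area in a mixed cell culture, no cutoff stated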); conditions: VEGF-stimulated ADSC/ECFC co-culture, at 10 µM, stronger effect = higher value
[5] = GLP1 release stimulators, primary, NCI-H716, NPC library (AID 1117341;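 active means compound raises GLP1 secretion from the human gut endocrine cells, with no numeric limit stated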); conditions: NCI-H716 cells, at 10 µM, stronger effect = higher value
[6] = HCT116 colon cancer cell growth inhibition, primary screen, CellTiter-Glo luminescence, NPC library (AID 1117342;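 active means compounds that lower survival of HCT116 colon cancer cells in the luminescence readout, no numeric limit stated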); conditions: at 20 µM (top of the series)
[7] = reduced SW480 viability measured with CellTiter-Glo, NPC library, primary (AID 1117343;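 active means compounds that lower viability of the colon cancer cells in the luminescence readout, with no numeric limit stated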); conditions: CellTiter-Glo luminescence; at 20 µM (top of the series)
[8] = NPC library primary testing for decreased DLD-1 cell viability via CellTiter-Glo (AID 1117346;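 active means compounds that lower survival of DLD-1 colon cancer cells in the luminescence readout, no cutoff given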); conditions: DLD-1 viability, CellTiter-Glo luminescence; at 20 µM (top of the series)
[9] = biological target: 6-phosphogluconate dehydrogenase, decarboxylating (Homo sapiens) (UniProt P52209); test: inhibition of human phosphogluconate dehydrogenase – biochemical, recombinant enzyme, NADPH absorbance, primary screen (AID 1159550;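 active means at least 20% inhibition of 6-phosphogluconate dehydrogenase activity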); conditions: recombinant 6PGD, NADPH absorbance 341 nm; at 10 µM; stronger effect = higher value
Sequence of 6-phosphogluconate dehydrogenase, decarboxylating (Homo sapiens) (P52209 whole entry, looked up): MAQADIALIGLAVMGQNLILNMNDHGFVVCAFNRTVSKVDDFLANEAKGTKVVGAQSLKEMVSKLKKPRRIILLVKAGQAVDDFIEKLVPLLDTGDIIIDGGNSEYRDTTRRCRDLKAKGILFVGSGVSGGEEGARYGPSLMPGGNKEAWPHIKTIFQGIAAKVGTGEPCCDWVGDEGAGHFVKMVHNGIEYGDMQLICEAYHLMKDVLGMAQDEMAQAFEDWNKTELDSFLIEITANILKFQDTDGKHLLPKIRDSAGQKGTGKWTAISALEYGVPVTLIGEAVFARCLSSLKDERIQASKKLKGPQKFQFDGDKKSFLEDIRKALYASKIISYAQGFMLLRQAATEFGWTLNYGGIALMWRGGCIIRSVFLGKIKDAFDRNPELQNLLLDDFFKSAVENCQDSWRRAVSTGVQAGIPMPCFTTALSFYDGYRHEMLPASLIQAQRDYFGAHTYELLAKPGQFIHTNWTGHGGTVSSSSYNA

[10] = EMT-state selective cytotoxicity in co-culture – imaging, PC-3E GFP, TEM4-18 mCherry, primary screen (AID 1345086;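 active means compounds killing one labelled cell type while sparing the other, by normalised counts and ratio limits, not self-fluorescent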;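 on all read-outs here: cells exposed to compound for 72 h before imaging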;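 on red/green cell ratio (normalised): normalised mesenchymal count divided by normalised epithelial count so high means epithelial killing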); conditions: PC-3E GFP / TEM4-18 mCherry co-culture, imaging cell counts, at 1 µM; for red/green cell ratio (normalised): actives lie on both sides, counts scaled to control wells, 1 = unselective
[11] = MELAS cybrid and Rieske KO viability enhancers – cell-based, MELAS cybrids, Rieske KO mouse fibroblasts, CellTiter-Glo, primary screen (AID 1508586;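 active means mean z-score across replicates of 1.96 or higher in either the MELAS or the Rieske mutant cell line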;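 further: z relative to plate mean and SD of compound and empty wells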); conditions: low glucose
[12] = drug combination growth inhibition, ovarian cancer – cell-based, oncology-focused library, rucaparib conditional, profiling panel (AID 1508598;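 active means normalized viability below 100% at a tested concentration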); conditions: patient-derived ovarian cancer cells, CellTiter-Glo viability, 144 h, stronger effect = lower value
[13] = biological target: NAD(+) hydrolase SARM1 (Homo sapiens) (UniProt Q6SZW1); test: blocking NAD cleavage by SARM1 SAM-TIR – cell lysate, NAD-Glo luminescence (AID 1508614;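 active means compound whose remaining NAD level is above about 45 nM, limit read from the data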); conditions: SAM-TIR HEK293T lysate NADase, at 1 µM, stronger effect = higher value
Sequence of NAD(+) hydrolase SARM1 (Homo sapiens) (Q6SZW1 whole entry, looked up): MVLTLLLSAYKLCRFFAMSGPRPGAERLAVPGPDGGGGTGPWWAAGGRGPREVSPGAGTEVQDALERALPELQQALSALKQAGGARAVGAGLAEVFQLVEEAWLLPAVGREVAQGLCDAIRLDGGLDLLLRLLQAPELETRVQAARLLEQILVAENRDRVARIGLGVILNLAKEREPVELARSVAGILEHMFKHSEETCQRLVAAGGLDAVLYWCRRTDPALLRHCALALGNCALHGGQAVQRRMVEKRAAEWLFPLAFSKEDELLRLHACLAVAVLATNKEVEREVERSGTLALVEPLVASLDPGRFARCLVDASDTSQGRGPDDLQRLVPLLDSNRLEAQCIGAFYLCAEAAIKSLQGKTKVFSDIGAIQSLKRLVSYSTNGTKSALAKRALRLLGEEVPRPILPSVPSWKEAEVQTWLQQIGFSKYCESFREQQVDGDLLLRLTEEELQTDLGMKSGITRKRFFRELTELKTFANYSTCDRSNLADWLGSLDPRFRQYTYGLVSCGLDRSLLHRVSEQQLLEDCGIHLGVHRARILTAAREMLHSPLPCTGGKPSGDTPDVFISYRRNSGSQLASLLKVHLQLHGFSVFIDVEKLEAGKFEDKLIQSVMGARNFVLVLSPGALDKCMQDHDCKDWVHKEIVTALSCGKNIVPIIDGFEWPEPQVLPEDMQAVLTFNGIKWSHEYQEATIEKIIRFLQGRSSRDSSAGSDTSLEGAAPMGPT

F380Y = test: BK channel mutant inhibitors and activators – cell-based, U2OS BacMam, thallium flux, beta subunits, selectivity assay, profiling panel (AID 1259406); conditions: U2OS BacMam BK variants, at 30 µM;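 further: initial slope of Thallos dye fluorescence rise after thallium is added; log ratio against the mean of 0.3% DMSO vehicle wells on the same plate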
F380Y/beta1 = test: as above; conditions: U2OS BacMam BK variants, at 30 µM
F380Y/beta2Delta = test: as above; conditions: U2OS BacMam BK variants, at 30 µM
F380Y/beta4 = test: as above; conditions: U2OS BacMam BK variants, at 30 µM
[14] = biological target: Calcium-activated potassium channel subunit alpha-1 (Homo sapiens) + Leucine-rich repeat-containing protein 26 (Homo sapiens) (UniProt Q12791+Q2I0M4); test: as above; conditions: U2OS BacMam BK variants, F380Y/Slo1WT/gamma1, at 30 µM
Sequence of Calcium-activated potassium channel subunit alpha-1 (Homo sapiens) + Leucine-rich repeat-containing protein 26 (Homo sapiens) (Q2I0M4 whole entry, looked up, one chain of several): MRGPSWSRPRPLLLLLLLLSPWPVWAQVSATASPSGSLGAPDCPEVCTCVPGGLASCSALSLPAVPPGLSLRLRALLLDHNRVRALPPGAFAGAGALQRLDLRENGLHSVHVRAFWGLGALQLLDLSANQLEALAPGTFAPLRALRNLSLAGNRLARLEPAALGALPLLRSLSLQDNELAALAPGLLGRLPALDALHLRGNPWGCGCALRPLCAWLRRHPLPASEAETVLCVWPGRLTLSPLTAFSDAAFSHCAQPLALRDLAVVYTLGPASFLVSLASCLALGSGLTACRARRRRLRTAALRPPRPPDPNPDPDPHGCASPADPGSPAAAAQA

R275C = test: as above; conditions: U2OS BacMam BK variants, at 30 µM
[15] = measured here: epithelial PC-3E GFP cell survival
[16] = measured here: mesenchymal TEM4-18 mCherry cell survival
[17] = MELAS cybrid survival, CellTiter-Glo 48 h, stronger effect = higher value
[18] = Rieske KO mouse fibroblast survival, CellTiter-Glo 72 h

O=c1[nH]cnc2[nH]ncc12
1.06: normalised cell number [10, 15]
active: viability ([12]; at 0.00488 µM, OCI-P5x cells, with rucaparib 20 µM, 100% = cells with rucaparib alone) 98.6% | viability ([12]; at 0.0781 µM, OCI-P5x cells, with rucaparib 20 µM, 100% = cells with rucaparib alone) 99.6% | viability ([12]; at 1.25 µM, OCI-P5x cells, with rucaparib 20 µM, 100% = cells with rucaparib alone) 91.4% | viability ([12]; at 5 µM, OCI-P5x cells, with rucaparib 20 µM, 100% = cells with rucaparib alone) 91.3% | viability ([12]; at 5 µM, OCI-P5x cells, without rucaparib) 98%
1%: nuclear beta-catenin stimulation ([1]; stimulation, at 2 µM)
inactive: nuclear beta-catenin stimulation ([1]; at 10 µM) -0.8% | insulin secretion stimulation [2] -2.4% | viability decrease [3] 3.7% | tube area decrease [4] -6.1% | GLP1 secretion stimulation [5] 0.1% | inhibition of viability [6] 2.7% | viability decrease (inhibition) [7] 25% | viability decrease (inhibition) [8] -0.95% | inhibition [9] 10.8% | red/green cell ratio (normalised) [10] 1.08 | z-score [11, 17] 0.356 and -0.148 and 0.116 | viability ([12]; at 0.000305 µM, OCI-C5x cells, with rucaparib 10 µM, 100% = cells with rucaparib alone) 116% | viability ([12]; at 0.000305 µM, OCI-C5x cells, without rucaparib) 122% | viability ([12]; at 0.000305 µM, OCI-P5x cells, with rucaparib 20 µM, 100% = cells with rucaparib alone) 106% | viability ([12]; at 0.000305 µM, OCI-P5x cells, without rucaparib) 127% | viability ([12]; at 0.00122 µM, OCI-C5x cells, with rucaparib 10 µM, 100% = cells with rucaparib alone) 124% | viability ([12]; at 0.00122 µM, OCI-C5x cells, without rucaparib) 130% | viability ([12]; at 0.00122 µM, OCI-P5x cells, with rucaparib 20 µM, 100% = cells with rucaparib alone) 105% | viability ([12]; at 0.00122 µM, OCI-P5x cells, without rucaparib) 118% | viability ([12]; at 0.00488 µM, OCI-C5x cells, with rucaparib 10 µM, 100% = cells with rucaparib alone) 118% | viability ([12]; at 0.00488 µM, OCI-C5x cells, without rucaparib) 125% | viability ([12]; at 0.00488 µM, OCI-P5x cells, without rucaparib) 111% | viability ([12]; at 0.0195 µM, OCI-C5x cells, with rucaparib 10 µM, 100% = cells with rucaparib alone) 114% | viability ([12]; at 0.0195 µM, OCI-C5x cells, without rucaparib) 121% | viability ([12]; at 0.0195 µM, OCI-P5x cells, with rucaparib 20 µM, 100% = cells with rucaparib alone) 104% | viability ([12]; at 0.0195 µM, OCI-P5x cells, without rucaparib) 114% | viability ([12]; at 0.0781 µM, OCI-C5x cells, with rucaparib 10 µM, 100% = cells with rucaparib alone) 117% | viability ([12]; at 0.0781 µM, OCI-C5x cells, without rucaparib) 124% | viability ([12]; at 0.0781 µM, OCI-P5x cells, without rucaparib) 105% | viability ([12]; at 0.313 µM, OCI-C5x cells, with rucaparib 10 µM, 100% = cells with rucaparib alone) 113% | viability ([12]; at 0.313 µM, OCI-C5x cells, without rucaparib) 117% | viability ([12]; at 0.313 µM, OCI-P5x cells, with rucaparib 20 µM, 100% = cells with rucaparib alone) 102% | viability ([12]; at 0.313 µM, OCI-P5x cells, without rucaparib) 105% | viability ([12]; at 1.25 µM, OCI-C5x cells, with rucaparib 10 µM, 100% = cells with rucaparib alone) 122% | viability ([12]; at 1.25 µM, OCI-C5x cells, without rucaparib) 114% | viability ([12]; at 1.25 µM, OCI-P5x cells, without rucaparib) 105% | viability ([12]; at 5 µM, OCI-C5x cells, with rucaparib 10 µM, 100% = cells with rucaparib alone) 111% | viability ([12]; at 5 µM, OCI-C5x cells, without rucaparib) 109% | remaining NAD [13] 10 nM | log fold change Tl+ flux (F380Y) 0.0236 | log fold change Tl+ flux (F380Y/beta1) 0.000941 | log fold change Tl+ flux (F380Y/beta2Delta) -0.00565 | log fold change Tl+ flux (F380Y/beta4) 0.00785 | log fold change Tl+ flux [14] 0.0214 | log fold change Tl+ flux (R275C) 0.00104
1.15: normalised cell number [10, 16]
-0.183 and 0.499 and -0.321: z-score [11, 18]

NNCCc1ccccc1
0.7%: nuclear beta-catenin stimulation ([1]; stimulation, at 2 µM)
0.91: normalised cell number [10, 16]
inactive: nuclear beta-catenin stimulation ([1]; at 10 µM) 1.9% | insulin secretion stimulation [2] -0.6% | viability decrease [3] -32% | tube area decrease [4] 7.4% | GLP1 secretion stimulation [5] -0.4% | inhibition of viability [6] 5.1% | viability decrease (inhibition) [7] -14.5% | viability decrease (inhibition) [8] 7.4% | inhibition [9] 8.47% | red/green cell ratio (normalised) [10] 0.88 | z-score [11, 17] -0.122 | remaining NAD [13] 10 nM | log fold change Tl+ flux (F380Y) 0.0104 | log fold change Tl+ flux (F380Y/beta1) -0.0168 | log fold change Tl+ flux (F380Y/beta2Delta) -0.0213 | log fold change Tl+ flux (F380Y/beta4) 0.00368 | log fold change Tl+ flux [14] -0.00263 | log fold change Tl+ flux (R275C) -0.025
1.03: normalised cell number [10, 15]
-0.108: z-score [11, 18]

COc1ccc(Cl)cc1C(=O)NCCc1ccc(S(=O)(=O)NC(=O)NC2CCCCC2)cc1
1.05: normalised cell number [10, 16]
-0.5%: nuclear beta-catenin stimulation ([1]; stimulation, at 2 µM)
inactive: nuclear beta-catenin stimulation ([1]; at 10 µM) -0.8% | viability decrease [3] 17.8% | tube area decrease [4] 12% | GLP1 secretion stimulation [5] 4.4% | inhibition of viability [6] 20% | viability decrease (inhibition) [8] 14.1% | inhibition [9] 12.3% | red/green cell ratio (normalised) [10] 1.5 | z-score [11, 17] 0.114 and -0.333 and 0.459 | remaining NAD [13] 10 nM | log fold change Tl+ flux (F380Y) 0.0726 | log fold change Tl+ flux (F380Y/beta2Delta) 0.0268 | log fold change Tl+ flux [14] 0.0583 | log fold change Tl+ flux (R275C) 0.027
active: insulin secretion stimulation [2] 28.1% | viability decrease (inhibition) [7] 72.3% | log fold change Tl+ flux (F380Y/beta1) 0.119 | log fold change Tl+ flux (F380Y/beta4) 0.115
0.7: normalised cell number [10, 15]
0.113 and 0.377 and -0.0891: z-score [11, 18]

N[C@@H]1CONC1=O
0.724: z-score [11, 18]
1.71: normalised cell number [10, 16]
1.27: normalised cell number [10, 15]
3.4%: nuclear beta-catenin stimulation ([1]; stimulation, at 2 µM)
inactive: nuclear beta-catenin stimulation ([1]; at 10 µM) 0.4% | insulin secretion stimulation [2] 1.4% | viability decrease [3] -9.9% | tube area decrease [4] 3.2% | GLP1 secretion stimulation [5] -0.7% | inhibition of viability [6] 8.67% | viability decrease (inhibition) [7] -6.2% | viability decrease (inhibition) [8] -14.1% | inhibition [9] 6.28% | red/green cell ratio (normalised) [10] 1.34 | z-score [11, 17] 0.819 | remaining NAD [13] 10 nM | log fold change Tl+ flux (F380Y) 0.0411 and -0.0245 | log fold change Tl+ flux (F380Y/beta1) 0.0612 | log fold change Tl+ flux (F380Y/beta2Delta) -0.00859 and -0.0479 | log fold change Tl+ flux (F380Y/beta4) 0.0351 | log fold change Tl+ flux [14] -0.0244 and 0.0135 | log fold change Tl+ flux (R275C) -0.00755 and 0.0374

NS(=O)(=O)c1cc2c(cc1Cl)NCNS2(=O)=O
1.24: normalised cell number [10, 15]
1.11: normalised cell number [10, 16]
inactive: nuclear beta-catenin stimulation ([1]; at 10 µM) 0.4% | insulin secretion stimulation [2] -1.9% | viability decrease [3] -1.55% | tube area decrease [4] -9% | GLP1 secretion stimulation [5] -0.3% | inhibition of viability [6] 0.1% | viability decrease (inhibition) [7] 5.4% | viability decrease (inhibition) [8] -1% | inhibition [9] -1.9% | red/green cell ratio (normalised) [10] 0.89 | z-score [11, 17] -0.267 and -0.584 | remaining NAD [13] 10 nM | log fold change Tl+ flux (F380Y) -0.0347 | log fold change Tl+ flux (F380Y/beta1) -0.00418 | log fold change Tl+ flux (F380Y/beta2Delta) -0.0515 | log fold change Tl+ flux (F380Y/beta4) -0.0186 | log fold change Tl+ flux [14] -0.0022 | log fold change Tl+ flux (R275C) -0.00411
0.408 and -0.255: z-score [11, 18]
0.8%: nuclear beta-catenin stimulation ([1]; stimulation, at 2 µM)

N[C@@H](Cc1cc(I)c(Oc2cc(I)c(O)c(I)c2)c(I)c1)C(=O)O
-1.8%: nuclear beta-catenin stimulation ([1]; stimulation, at 2 µM)
inactive: nuclear beta-catenin stimulation ([1]; at 10 µM) -0.2% | insulin secretion stimulation [2] 1.4% | viability decrease [3] 24.1% | tube area decrease [4] 5.6% | GLP1 secretion stimulation [5] 0.1% | inhibition of viability [6] 36.7% | viability decrease (inhibition) [7] 26% | viability decrease (inhibition) [8] -2% | inhibition [9] 12.1% | red/green cell ratio (normalised) [10] 1.06 | z-score [11, 17] -0.661 and -0.549 | remaining NAD [13] 10 nM | log fold change Tl+ flux (F380Y) -0.00167 | log fold change Tl+ flux [14] 0.0246 | log fold change Tl+ flux (R275C) 0.00175
0.96: normalised cell number [10, 15]
1.02: normalised cell number [10, 16]
active: log fold change Tl+ flux (F380Y/beta1) 0.13 | log fold change Tl+ flux (F380Y/beta2Delta) 0.163 | log fold change Tl+ flux (F380Y/beta4) 0.107
-0.144 and -1.61: z-score [11, 18]
